According to PMC7826789 (International Journal of Molecular Sciences, 2021):

How the values were obtained:
Conditions in all cases: Compound Concentration (nM):1000
PLK3 = test system: PLK3
PLK4 = test system: PLK4
PRKCD = test system: PRKCD
PRKCE = test system: PRKCE
PRKCH = test system: PRKCH
PRKCI = test system: PRKCI
PRKCQ = test system: PRKCQ
PRKD1 = test system: PRKD1
PRKD2 = test system: PRKD2
PRKD3 = test system: PRKD3
PRKG1 = test system: PRKG1
PRKG2 = test system: PRKG2
PRKR = test system: T1, PRKR
T1 construct: gene EIF2AK2

PRKX = test system: PRKX
PRP4 = test system: T2, PRP4
T2 construct: gene PRPF4B

PYK2 = test system: T3, PYK2
T3 construct: gene PTK2B

QSK = test system: T4, QSK
T4 construct: gene KIAA0999

RAF1 = test system: RAF1
RET(M918T) = test system: RET(M918T)
RET(V804L) = test system: RET(V804L)
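Further: KINOMEscan scanMAX binding as percent activity remaining versus control; lower means stronger binding.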

Structure (SMILES)	Percent Control (PLK3) [%]	Percent Control (PLK4) [%]	Percent Control (PRKCD) [%]	Percent Control (PRKCE) [%]	Percent Control (PRKCH) [%]	Percent Control (PRKCI) [%]	Percent Control (PRKCQ) [%]	Percent Control (PRKD1) [%]	Percent Control (PRKD2) [%]	Percent Control (PRKD3) [%]	Percent Control (PRKG1) [%]	Percent Control (PRKG2) [%]	Percent Control (PRKR) [%]	Percent Control (PRKX) [%]	Percent Control (PRP4) [%]	Percent Control (PYK2) [%]	Percent Control (QSK) [%]	Percent Control (RAF1) [%]	Percent Control (RET(M918T)) [%]	Percent Control (RET(V804L)) [%]
COC(=O)Nc1nc2ccc(Oc3ccc(NC(=O)Nc4cc(C(F)(F)F)ccc4F)cc3)cc2s1.Cl [GW693917A]	100	66	100	100	100	91	62	100	100	86	100	91	85	100	100	94	88	17	0.8	1
COc1cccc(-n2ncc3c(N/N=C/c4ccncc4)ncnc32)c1 [GW784752X]	88	84	100	100	99	72	100	100	100	91	93	100	80	38	84	95	100	58	93	100
COc1ccc2[nH]c3c4[nH]c5ccc(OC)cc5c4c4c(c3c2c1)C(=O)NC4=O [GW296115X]	88	1.4	93	75	35	63	44	68	62	75	74	0.9	100	23	97	68	56	100	21	4.2
Cl.c1ccc(Cc2nc3ccc(Nc4ncnc5ccccc45)cc3[nH]2)cc1 [GR269666A]	100	100	100	78	100	100	88	100	100	100	100	100	84	100	100	100	100	100	100	100
COc1cc(N2CCN(C(C)C)CC2)ccc1Nc1nc(Nc2ccc(F)cc2C(=O)NC[C@@H](O)CO)c2cc[nH]c2n1 [GSK1392956A]	96	41	100	100	100	97	95	79	57	49	100	100	80	80	100	2.4	100	100	93	86
CC1=C(C(=O)Nc2ccc3[nH]ncc3c2)C(c2ccc(Cl)c(Cl)c2)CC(=O)N1 (stereo not shown) [GSK299115A]	84	87	100	94	100	91	95	100	85	47	45	67	79	25	74	79	92	100	74	75
COc1ccc(COc2ccc(Cc3cnc(N)nc3N)cc2OC)cc1 [GW632580X]	97	72	71	100	100	88	79	100	100	100	100	86	100	100	88	84	100	100	93	88
Cl.O=C(Nc1ccc(Oc2ccc3[nH]c(NC(=O)c4ccco4)nc3c2)cc1)Nc1cc(C(F)(F)F)ccc1F [GW683134A]	86	100	99	100	92	100	100	68	100	82	96	88	68	100	100	93	100	9.5	0.7	0.4
NS(=O)(=O)c1ccc(N/N=C2\C(=O)Nc3ccc(Cl)cc32)cc1 [GW280670X]	95	89	99	100	100	100	100	100	100	100	85	100	86	100	100	100	100	100	100	100
CCS(=O)(=O)c1ccc(OC)c(Nc2ncc(-c3cccc(OC)c3)o2)c1 [GW580509X]	94	50	100	62	100	100	100	100	100	100	100	100	85	100	82	100	100	100	50	78
Cc1cc(O)cc(C)c1/C=C/c1cncc(C(N)=O)c1 [GW435821X]	90	85	87	93	100	100	90	100	100	79	100	100	94	100	100	100	86	58	100	100
NS(=O)(=O)c1ccc(Nc2ncc(-c3ccccc3)o2)cc1 [GW572399X]	86	100	100	100	100	100	100	100	100	61	96	100	55	100	100	100	100	100	100	100
Cl.O=S1CCN(Cc2ccc(-c3ccc4ncnc(Nc5ccc(OCc6ccccc6)c(F)c5)c4c3)o2)CC1 [GW576924A]	100	100	100	91	100	100	100	100	100	100	100	100	86	100	100	100	100	100	100	100
CN(C)CCNC(=O)Nc1ccc(N(C)c2ccnc(Nc3ccc(CS(C)(=O)=O)cc3)n2)cc1.Cl [GW830900A]	90	24	100	100	100	85	100	100	100	100	100	95	100	90	100	57	87	100	79	88
COc1cc(/C=N/Nc2ncnc3[nH]ncc23)ccc1O [GW578748X]	52	36	78	100	100	63	96	100	100	85	100	22	41	100	100	100	90	100	4.6	76
COc1cc2ncnc(Nc3ccc4c(cnn4Cc4ccccc4)c3)c2cc1OC.Cl [GW282449A]	100	100	100	64	100	100	100	100	100	98	93	100	89	100	100	100	100	100	90	100
CCS(=O)(=O)c1ccc(OC)c(Nc2ncc(-c3cccc(F)c3)o2)c1 [GW621970X]	100	40	100	100	100	100	100	100	100	85	100	100	76	100	100	100	99	100	52	84
COc1cc(C)c(N(C)C(=O)CN(C)C)cc1Nc1nc(Nc2cccc(F)c2C(N)=O)c2cc[nH]c2n1 [GSK2219385]	94	84	100	100	100	82	92	100	89	88	92	82	100	95	100	81	100	100	100	100
NS(=O)(=O)c1ccc(N/N=C2\C(=O)Nc3ccc(C(=O)NCCc4c[nH]cn4)cc32)cc1 [GW300660X]	76	81	100	98	100	90	100	100	100	85	62	49	87	100	100	100	89	100	100	100
NS(=O)(=O)c1ccc(N/N=C2\C(=O)Nc3ccc(-c4cnco4)cc32)cc1 [GW276655]	76	60	75	100	100	54	81	100	94	100	68	57	54	100	100	79	100	100	59	60
